# Experimental data published in PubChem BioAssay (NCI).
# This is part of a sample that, as a whole, favours compounds with a hit. Of some 83,000 tested, about 20% had one in any assay.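 In brief: 96-well plates, 48 h treatment, single concentration, percent growth endpoint.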 Calls of active or inactive are those of the source. Rule for the calls: active = growth percent below 10; inactive = the rest.
# Experiments:
# Test in all cases: NCI-60 one-dose screen, 48 h (100 = growth as untreated, 0 = no growth, -100 = all killed)
# Conditions in all cases: 10 µM unless noted
# [1] = system: NCI-H23 lung
# [2] = system: NCI-H226 lung
# [3] = system: NCI-H322M lung
# [4] = system: HOP-62 NSCLC
# [5] = system: NCI-H460 lung
# [6] = system: HOP-92 NSCLC
# [7] = system: NCI-H522 lung
# [8] = system: A549/ATCC NSCLC
# [9] = system: 786-0 renal
# [10] = system: COLO 205 colon
# [11] = system: DU-145 prostate
# [12] = system: MALME-3M melanoma
# [13] = system: MDA-MB-231 breast
# [14] = system: RXF 393 renal
# [15] = system: SF-268 CNS
# [16] = system: SF-295 CNS
# [17] = system: SF-539 CNS
# [18] = system: UACC-257 melanoma
# [19] = system: M14 melanoma
# [20] = system: K-562 leukemia
Structure (SMILES),growth [1],growth [2],growth [3],growth [4],growth [5],growth [6],growth [7],growth [8],growth [9],growth [10],growth [11],growth [12],growth [13],growth [14],growth [15],growth [16],growth [17],growth [18],growth [19],growth [20]
COc1ccc(C(=O)/C=C/c2cc3c(cc2Br)OCO3)cc1S(N)(=O)=O,-31.1% (active),13.5% (inactive),6.66% (active),-38.4% (active),-0.316% (active),15.4% (inactive),-46.3% (active),0.453% (active),-40.4% (active),-69% (active),-0.788% (active),23.8% (inactive),23.7% (inactive),-58.2% (active),18.1% (inactive),-22.8% (active),-89.2% (active),63.6% (inactive),-71.2% (active),
CN1CCN(c2ccc(C(=O)/C=C/c3cc(C(F)(F)F)cc(C(F)(F)F)c3)cc2)CC1,-66.2% (active),-42.9% (active),-81.7% (active),-74.9% (active),-40.8% (active),-55.2% (active),,-87.8% (active),-97.9% (active),-83.4% (active),-73.9% (active),-86.5% (active),-89.9% (active),-86.7% (active),-51% (active),-86.4% (active),-97% (active),-88.9% (active),-97.4% (active),
Cc1cc2nc3c([nH]c2cc1C)c1ccc(=O)cc1n3CCN(C)C,38.8% (inactive),59% (inactive),39.9% (inactive),43.2% (inactive),2.91% (active),,19.8% (inactive),28.4% (inactive),49.1% (inactive),10.8% (inactive),28.8% (inactive),27.2% (inactive),38.7% (inactive),57.8% (inactive),61% (inactive),27% (inactive),26.4% (inactive),64% (inactive),,9.48% (active)
COc1cc(OC)cc(-c2cc3ccc(N(C)C)cc3c(=O)[nH]2)c1,44.1% (inactive),23% (inactive),52.9% (inactive),53% (inactive),9.42% (active),94.2% (inactive),-19.2% (active),24.4% (inactive),29.9% (inactive),-44.8% (active),21.5% (inactive),59.3% (inactive),33.1% (inactive),80.5% (inactive),36.3% (inactive),16.2% (inactive),-1.21% (active),75.7% (inactive),10.7% (inactive),
O=C1NC(=O)c2c1c1c3cc(Br)ccc3[nH]c1c1oc3ccc(F)cc3c21,-23.6% (active),-0.591% (active),-11.8% (active),-42% (active),-82.6% (active),-53.2% (active),,53.5% (inactive),-40.8% (active),30.1% (inactive),-31.5% (active),-31.1% (active),-25.3% (active),-47.7% (active),-22.6% (active),-64.3% (active),-68.5% (active),48.4% (inactive),20% (inactive),4.29% (active)
CC(=O)N1CCN(Cc2ccc3c(NNC(=O)c4cnccn4)nc4cc(F)ccc4n23)CC1,34.3% (inactive),8.73% (active),32.7% (inactive),15.4% (inactive),9.64% (active),56.1% (inactive),57.2% (inactive),25.4% (inactive),0.0554% (active),9.92% (active),39.4% (inactive),30.4% (inactive),36.5% (inactive),54.2% (inactive),28.7% (inactive),10.7% (inactive),6.02% (active),13.3% (inactive),-31.4% (active),
O=C1Nc2ccc([N+](=O)[O-])cc2C1=Nc1ccccc1,106% (inactive),102% (inactive),96.1% (inactive),114% (inactive),109% (inactive),118% (inactive),110% (inactive),130% (inactive),102% (inactive),108% (inactive),114% (inactive),100% (inactive),95.3% (inactive),143% (inactive),98.9% (inactive),90.7% (inactive),91.8% (inactive),134% (inactive),104% (inactive),
O=C(Cn1c(/C=C/c2cccc([N+](=O)[O-])c2)nc2ccccc2c1=O)Nc1ccccc1,77.2% (inactive),75.7% (inactive),83.9% (inactive),53.6% (inactive),67.2% (inactive),64.2% (inactive),91.8% (inactive),56.1% (inactive),59.6% (inactive),81.1% (inactive),69.4% (inactive),75.1% (inactive),33.8% (inactive),55.5% (inactive),78.5% (inactive),68.5% (inactive),8.73% (active),104% (inactive),70.6% (inactive),
COc1ccc(-c2nnc3ccc(N/N=C/c4ccc(O)cc4)nn23)cc1,32.5% (inactive),77.5% (inactive),61.9% (inactive),88.4% (inactive),44.3% (inactive),31.3% (inactive),46.7% (inactive),58.5% (inactive),22.9% (inactive),56.5% (inactive),51.9% (inactive),64.2% (inactive),60.6% (inactive),42.7% (inactive),35.8% (inactive),43.6% (inactive),36.4% (inactive),82.3% (inactive),56.4% (inactive),
C=C1CC[C@@H]2[C@]3(C)COC(c4cn[nH]c4-c4ccccc4)O[C@@H]3CC[C@@]2(C)[C@@H]1C/C=C1/C(=O)OCC1O (stereo not given in full),-27.2% (active),-30.6% (active),83.7% (inactive),63.8% (inactive),18% (inactive),-12.4% (active),,56.1% (inactive),-72.8% (active),-10.8% (active),5.39% (active),-81.2% (active),,-59.4% (active),36.5% (inactive),50.2% (inactive),-74.8% (active),13.5% (inactive),-17.5% (active),-10.2% (active)
CN1CCN(c2ccc(C(=O)/C=C/c3ccc(Br)cc3)cc2)CC1,52.4% (inactive),12.6% (inactive),62.8% (inactive),22.1% (inactive),64.4% (inactive),13.2% (inactive),52.8% (inactive),7.46% (active),19.5% (inactive),-14.7% (active),32.9% (inactive),74.4% (inactive),16.7% (inactive),31.5% (inactive),62.2% (inactive),35.2% (inactive),-34.9% (active),25.4% (inactive),-36.3% (active),
C=C1CC[C@@H]2[C@]3(C)COC(c4ccco4)O[C@@H]3CC[C@@]2(C)[C@@H]1C/C=C1/C(=O)OCC1OC(C)=O (stereo not given in full),61.6% (inactive),0.912% (active),79.5% (inactive),66.5% (inactive),37.6% (inactive),37.9% (inactive),,38.7% (inactive),3.41% (active),48.6% (inactive),48.8% (inactive),-60.3% (active),48.8% (inactive),27.5% (inactive),67.8% (inactive),59.5% (inactive),-47.3% (active),58.7% (inactive),19% (inactive),3.97% (active)
C/C(=N\Nc1ccc(S(N)(=O)=O)cc1)c1ccc(N=Nc2c(Nc3ccccc3)[nH][nH]c2=O)cc1,0.196% (active),42.5% (inactive),9.22% (active),-17.8% (active),8.87% (active),-7.76% (active),-28.8% (active),75% (inactive),-45.3% (active),-10.5% (active),13.8% (inactive),-65.9% (active),-31.3% (active),-24.1% (active),9.33% (active),5.12% (active),-77.4% (active),5.63% (active),-62.5% (active),
COc1ccc(C(=O)/C=C/c2cccc(Cl)c2)cc1S(N)(=O)=O,-10.4% (active),38.3% (inactive),10.7% (inactive),-37.4% (active),3.05% (active),85.8% (inactive),-50.1% (active),-81.7% (active),-57.3% (active),-65.1% (active),-40.6% (active),27.6% (inactive),-4.13% (active),-65.8% (active),7.86% (active),-88.8% (active),-80.6% (active),-29.6% (active),-10.5% (active),
COc1cc2oc(-c3cccc(C(=O)Nc4ccc(Cl)cc4)c3)cc(=O)c2c(OCCNC(=O)[C@@H](N)CCC(=O)O)c1OC,88.2% (inactive),86.6% (inactive),79.8% (inactive),81.9% (inactive),63.2% (inactive),63% (inactive),,103% (inactive),60.6% (inactive),70.6% (inactive),86.9% (inactive),76.1% (inactive),30.5% (inactive),9.77% (active),94.7% (inactive),86.4% (inactive),75.4% (inactive),100% (inactive),,32.2% (inactive)
Cc1cc(=O)oc2cc(OCCOc3ccc(/C=C/C(=O)Nc4ccccc4N)cc3)ccc12,46.5% (inactive),24.8% (inactive),63% (inactive),24.1% (inactive),19.5% (inactive),31% (inactive),,30.3% (inactive),23.4% (inactive),-24.8% (active),35.9% (inactive),48.6% (inactive),-16.1% (active),31% (inactive),27.9% (inactive),30.6% (inactive),18.9% (inactive),30.3% (inactive),54.2% (inactive),21.1% (inactive)
